Only some compounds are listed: those with a hit (about 3.2% of all), similar ones and a draw of the others.
H9c2 protect: protects H9c2 cardiomyocytes from peroxide injury. H2O2 injury protection, ATPLite, 2 h. protection from H2O2 cell death, % at 20 µM. actives 0.63% (n = 360,000);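 active = compounds giving at least 50% protection of heart cells from peroxide-induced death in the single-dose screen, raw or plate-pattern-corrected value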
CRFR2-BP ag: agonists of human CRF-binding protein/CRF-R2 receptor complex; activation, % at 13.2 µM; actives 0.46% (n = 350,000); HEK293 CRF-R2/CRF-BP, calcium dye fluorescence (FLIPR); percent of saturating CRF peptide response;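 active = activation of at least 50%, plus an integration ratio under a set limit after plate pattern correction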
aDG glyco act: alpha-DG glycosylation activation; actives 0.22% (n = 360,000); activation, % at 10 µM; Pro5-aDG cells, alpha-DG glycosylation AlphaScreen (IIH6); 0% Pro5, 100% B10-LARGE cell signal;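 active = activation of at least 8% versus controls, or a plate z-score of at least 8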;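 also: Pro5 are CHO cells carrying HIG-tagged alpha-DG that lacks glycosylation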
FAS-TE inh: FAS thioesterase (human) inhibition; recombinant FAS-TE, OMFH fluorogenic substrate, fluorescence endpoint; AID 602261; inhibition, % at 15 µM; actives 0.67% (n = 360,000);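 active = compounds whose normalised, plate-corrected inhibition of enzyme fluorescence in the single-dose primary screen is 50% or more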
PfGluPho inh: PfG6PD (Plasmodium falciparum) enzyme inhibition; actives 0.78% (n = 350,000); inhibition, % at 20 µM; PfGluPho enzyme, NADPH resazurin-diaphorase fluorescence; AID 504690;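 active = inhibition reaching at least a set limit at 20 µM in the primary screen, cut at about 59% in these data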
CRFR2-BP antag: CRF-BP/CRF-R2 complex antagonism; HEK293 CRF-R2/CRF-BP, CRF-induced calcium fluorescence; inhibition, % at 11.8 µM; actives 0.59% (n = 350,000);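 active = inhibition of the ligand-induced calcium signal above about 50% at the single tested concentration, limit read from the data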
Each line names hits and unclear results; the compound was inactive in the other large screens; ! = not active in a repeat.

CC1CCN(C(=O)C2CCN(S(=O)(=O)c3cccs3)CC2)CC1	CRFR2-BP antag 105.6
Nc1sc2c(c1C(=O)NC1CCS(=O)(=O)C1)CCCC2 (stereo unspecified)	PfGluPho inh 62
C=CCN1C(c2cccc(C(F)(F)F)c2)=CS/C1=C(/C#N)c1nnc(N2CCOCC2)n1-c1ccccc1	CRFR2-BP ag 108
O=C(c1ccc(COc2ccccc2Cl)o1)N1CCN(Cc2ccc3c(c2)OCO3)CC1	CRFR2-BP antag 60!
COc1ccc2c(c1)OC[C@H]1[C@H]2N2C(=O)c3cc(C)ccc3NC(=O)[C@@]2(C)[C@H]1c1ccccc1	FAS-TE inh 76
O=C(O)CC(C(=O)O)N1C(=O)/C(=C/c2ccc(-c3nc4ccccc4s3)o2)SC1=S (stereo unspecified)	CRFR2-BP antag 53.4
CC(NC(=O)CN1c2cccc3cccc(c23)S1(=O)=O)c1ccccc1 (stereo unspecified)	none
CC(C)(C)c1nnc(NC(=O)c2ccc3c(c2)OCO3)s1	PfGluPho inh 105
S=c1[nH]ncn1/N=C/c1ccccn1	none
COc1cc2cc(-c3ccc(O)cc3O)nc(C)c2cc1OC	H9c2 protect 71
COC1=CC(=Cc2c(N)n3nc(CC(=O)N4CCCCC4)sc3nc2=O)C=C(OC)C1=O	CRFR2-BP ag 173.0
O=C(c1ccc(C(=O)N2CCCc3ccccc32)s1)N1CCCc2ccccc21	none
COc1ccc(N(CC(=O)Nc2cc(C)ccc2C)S(=O)(=O)c2ccccc2[N+](=O)[O-])c(OC)c1	none
CN(C)C(=O)CCc1ccc2c3c([nH]c2c1)[C@]1(CCC2CCCC2)[C@@H](C(=O)N2CCOCC2)C[C@H](CC(=O)NCc2cccc(C(F)(F)F)c2)C(=O)N1CC3	none
CC(=O)c1c(C)n(-c2cccc(Cl)c2)c2ccc(O)cc12	H9c2 protect 62
CCCCOc1ccc(C(=O)N/C(=C/C=C/c2ccccc2)C(=O)NCCCO)cc1	none
COc1ccc(-n2cc(-c3ccccc3)c3c(N4CCOCC4)ncnc32)cc1	H9c2 protect 58
Nc1nonc1-n1nnc(C(=O)N/N=C/c2ccccn2)c1-c1ccccc1	none
O=C1C(Cl)=C(NCc2cccnc2)C(=O)c2ccccc21	aDG glyco act 2.9
Cc1ccc(NC(=O)c2c(Cl)nc3ccccn23)cc1	none
CC(=O)c1c(C)c(C)c2n1CCn1c(C)ccc1-2	none
COc1cc(-c2cc3nc(NCCc4ccncc4)ccn3n2)cc(OC)c1OC	none (no result: CRFR2-BP ag, PfGluPho inh, CRFR2-BP antag)
Cc1ccc(C2C3=C(CC(C)(C)CC3=O)NC3=C2C(=O)c2ccccc23)cc1 (stereo unspecified)	none
Cc1ccccc1Cn1ccc(NC(=O)c2cnn3c(C(F)(F)F)cc(-c4ccco4)nc23)n1	H9c2 protect 60
C=CCC[C@@H](Cc1ccc(F)cc1)C(=O)OC[C@@H](Cc1c[nH]c2ccccc12)NC(=O)[C@@H](CC=C)CC(=O)NCCO	none
Cc1ccc(S(=O)(=O)N2CCCCCC2)cc1[N+](=O)[O-]	CRFR2-BP antag 58
COc1ccc(C2Nc3ccc(Br)cc3C(c3ccccc3)N2CC(=O)O)cc1 (stereo unspecified)	CRFR2-BP antag 86.5
COc1cc2c(cc1[N+](=O)[O-])-c1ccccc1C2	CRFR2-BP ag 87
COc1cc(OC)cc(C(=O)N2CCN(C3CCC(C)CC3)CC2)c1 (stereo unspecified)	none
COc1ccc(C(=O)NCC(=O)N2CCN(C(=O)c3ccco3)CC2)cc1	CRFR2-BP ag 316
COc1ccc(Cn2nc(C(=O)O)c3ccccc3c2=O)cc1F	none
CCOC(=O)Nc1ccc(Oc2ccccc2)cc1	CRFR2-BP antag 57
CNc1nc(-c2c(C)[nH]c3ccc(OC)cc23)cs1	CRFR2-BP antag 88
Cc1cc(=O)c2cccc(Br)c2[nH]1	none
Cc1ccc(-c2noc(CNS(=O)(=O)c3ccccc3)n2)cc1	none
CCc1nc(N=Nc2c(O)[nH]c3ccccc23)c2c3c(sc2n1)CCC3	H9c2 protect 69
COc1ccccc1/C=N/NC(=O)COCC(=O)N/N=C/c1ccccc1OC	none
CCOC(=O)/C(C#N)=C/Nc1ccccc1OC(F)(F)F	none

Assay outcomes (PubChem)
